# From PubChem
# Compounds with a hit are over-represented: about 8% of the library has one in this group of screens.
# HCV inhibitor: inhibitors of hepatitis C virus infection; Huh7.5.1 HCVcc-Cre infection, luciferase reporter, 44 h; Potency, µM (highest dose often 41.8 µM), inactives show at the highest dose activity change, negative = inhibition, usual class: inhibitors; actives 3.4% (n = 340,000); AID 651820; active = well fitted inhibition curve with a large enough effect; inconclusive = small, poorly fitted or top-dose-only effect, or another doubt; inactive = no such curve, though single readings can be large or run the other way; note: potency is the fitted concentration of half-maximal effect; % is set by controls: 0 for no effect and ±100 for the full control effect
#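 Compounds are dispensed onto cells plated 4 h earlier at 1,000 per well, with HCVcc-Cre virus (about 0.5 moi) added next. Following 44 h of culture, luminescent signal is measured for 15 sec after 15 min with substrate at room temperature.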
# LASV entry inh: inhibitors of Lassa virus binding or cell entry. Lassa virus pseudotype entry inhibition, cell reporter. Potency, µM (titrated, usually from 37.9 µM), inactives show top-dose activity change, negative = inhibition, actives largely listed as inhibitors. actives 1.2% (n = 300,000). AID 540256; calls by dose curve; tested in HEK293 cells; note: potency is the fitted concentration of half-maximal effect; % is set by controls: 0 for no effect and ±100 for the full control effect; nearly all actives have a fitted effect of over 50% in size
# FMDV antiviral: blocks foot and mouth disease virus | FMDV antiviral cell-based qHTS | Potency, µM (highest dose often 57.9 µM), for inactives: top-dose activity change, negative = inhibition, usual class: inhibitors | actives 1.2% (n = 410,000) | AID 1159524; calls by dose curve; tested in HEK293T cells; note: read-out not given here; potency is the fitted concentration of half-maximal effect; % is set by controls: 0 for no effect and ±100 for the full control effect; nearly all actives have a fitted effect of over 45% in size
# HCMV inh: inhibitors of human cytomegalovirus; actives 4.5% (n = 410,000); activity change, negative = inhibition, % at 57.5 µM; HFF cells, HCMV-luciferase reporter, 72 h; hits give low values; AID 1259415; in the data active = activity change below about -60%; inconclusive = no clear call, values can overlap the other calls; inactive = above about -39%; note: % is set by controls: 0 for no effect and ±100 for the full control effect
#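 After 16 h attachment at 37C, HFF cells received test compound and HCMV-luciferase (1 PFU/cell); reporter luminescence read 72 h later, data normalized against buffer-only and known inhibitor Salinomycin.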
# SARS PLpro yeast: blocks SARS-CoV papain-like protease in a yeast assay; S. cerevisiae expressing SARS-CoV PLpro, growth rescue; Potency, µM (titrated, usually from 32.9 µM), for inactives: top-dose activity, positive = growth rescue, usual class: activators; actives 0.19% (n = 330,000); calls by dose curve; note: potency is the fitted concentration of half-maximal effect; 0% is about no effect; nearly all actives have a fitted effect of over 55% in size
# MARV entry inh: Marburg virus entry inhibition; Marburg virus pseudotyped entry inhibition, cell reporter; Potency, µM (titrated, usually from 37.8 µM), for the others: at the highest dose activity change, negative = inhibition, usual class: inhibitors; actives 1.8% (n = 300,000); AID 540276; calls by dose curve; tested in HEK293 cells; note: potency is the fitted concentration of half-maximal effect; % is set by controls: 0 for no effect and ±100 for the full control effect
# * = called active by the depositor; ? = inconclusive; · = no result given; ! = a repeat was not active; [ ] = another dose, or the depositor's remark.
SMILES,HCV inhibitor,LASV entry inh,FMDV antiviral,HCMV inh,SARS PLpro yeast,MARV entry inh
Cc1c(C(=O)NCc2ccccc2Cl)sc2ncnc(NCC3CCCO3)c12 (stereo not given),·,·,-1%,·,·,·
COCCCn1c(N)c(C(=O)NCCC(C)C)c2nc3ccccc3nc21,8.9µM*,-10%,-13%,-27,-9%,?
Cc1ccc(NC(=O)CN2C(=O)CCc3cc(S(=O)(=O)N4CCCCC4)ccc32)cc1N(C)C,·,-3%[46.1 µM],0%,5,·,·
CC(C)(C)C(=O)NCCc1csc2nc(-c3ccc(F)cc3)nn12,·,-10%[46.1 µM],?,-12,·,·
O=C(OC1CCN(CCCl)CC1)C(c1ccccc1)c1ccccc1,32µM*,·,16µM*,?,·,10µM*
CC(=O)Nc1nnc(SCC(=O)c2ccc3c(c2)Cc2ccccc2-3)s1,1%,?,10%,-37,4%,?
Cc1c(C(=O)NCC2(N3CCOCC3)CCCCCC2)cnn1-c1nccc(-c2ccccc2F)n1,·,·,-24%,·,·,·
N#CC1=C(SCC(=O)c2ccccc2)NC2=C(C(=O)CCC2)C1c1ccco1 (stereo not given),11µM*,?,-12%,106,8%,?
CCc1c(C)nc2ncnn2c1NCCc1ccc(OC)cc1,5.6µM*,?,11µM*,-92*,-1%,?
CCCCCCCn1c(=N)n(CC(O)c2ccco2)c2ccccc21 (stereo not given),8.9µM*,?,-16%,-73*,0%,2.8µM*
CCN(CC)S(=O)(=O)c1cnccc1N1CCN(c2cccc(Cl)c2)CC1,-18%,?,40µM*,-29,-53%,?
COc1cccc(CN2CCC(n3cc(C(=O)NC4CCCC4)nn3)CC2)c1O,·,·,-17%,·,·,·
CCC(=O)NC1CCc2cccc(OC)c2C1 (stereo not given),·,·,2%,·,·,·
CN(C)c1ccc(C=Cc2ccnc3c(O)cccc23)cc1,·,·,0%,-99*,·,·
Cc1ccc(Cl)cc1N(C)C(=O)c1cc2ccc3cccnc3c2[nH]1,·,?,7%,-9,·,·
Cc1nc(NC(=O)c2ccccc2)sc1-c1csc(Nc2ccc(Cl)cc2Cl)n1,·,·,·,·,4%,0%
CN(c1cc2c(c3c1ccn3C)C1CCC2O1)C(C)(C)C (stereo not given),·,3.5µM*,·,·,·,·
C[n+]1ccc(/C=C/c2ccccc2O)c2ccccc21,-18%,-3%,-14%,-97*,1%,3%[46.1 µM]
CCC(=O)c1ccc(OCc2ccc(C(=O)OC)cc2)cc1,6%,?,?,70,1%,10µM*
CN(C)CCNc1cccc2sc3ccc(O)cc3c(=O)c12,·,·,-16%,-4,·,·
Cc1ccc(C(=O)CSC2=C(C#N)C(c3ccco3)C3=C(CCCC3=O)N2)cc1 (stereo not given),25µM*,?,0%,-26,-2%,?
CCN(c1ccccc1)c1cc(C)nc2ncnn12,-8%,·,-21%,3,13%,·
CC(C)(C)c1ccc(C(=O)CCCSC2=C(C#N)C(c3ccco3)C3=C(CCCC3=O)N2)cc1 (stereo not given),6.3µM*,?,-3%,?,11%,?
CCN(CC)CCC(=O)N1c2ccccc2Sc2ccc(C(F)(F)F)cc21,·,·,·,-85*,·,·
Cc1ccc(C(=O)Nc2nc3ccccc3c(=O)s2)cc1,8.9µM*,-21%,·,-23,-17%,-21%
SMILES,HCV inhibitor,LASV entry inh,FMDV antiviral,HCMV inh,SARS PLpro yeast,MARV entry inh
Cc1cc(C)n(-c2nc(NCCN(C)C)c3c4c(sc3n2)CCCC4)n1,?,?,?,-82*,1%,?
COC(=O)C1(O)CC(c2ccccc2)C(C(=O)c2ccccc2)N1c1ccc(Cl)cc1 (stereo not given),·,·,·,-18,·,·
Cc1ccc2onc(CC(=O)N3CCN(c4cccc(Cl)c4)CC3)c2c1,·,?,-28%,-24,·,·
COCCN1C(=O)C(CC(=O)Nc2ccc(C(=O)O)cc2)SC1=Nc1ccccc1 (stereo not given),7%,0%,-4%,-17,-2%,4%
CCOc1ccc(-c2cc(C(=O)N3CCN(c4ccccn4)CC3)c3ccccc3n2)cc1,7.1µM*!,?,57%,38,-5%,?
COc1ccc(NC(=S)NCCc2ccc(F)cc2)c(OC)c1,-14%,5%,7%,1,9%,27%[46.1 µM]
Cc1ccc(CCNC(=O)c2cccc(Nc3nc4ccccc4nc3-n3nc(C)cc3C)c2)cc1,·,1%[46.1 µM],4%,-1,·,5%[46.1 µM]
CCOC(=O)C1CCN(C(c2ccccc2OC)c2c(O)cc(C)n(CCOC)c2=O)CC1 (stereo not given),·,-8%[46.1 µM],0%,5,·,·
O=[N+]([O-])c1c(Nc2ccccc2O)cc(Cl)c2nonc12,11µM*,?,10µM*,-97*,-16%,?
O=C(Nc1cnn(Cc2ccc(Cl)cc2)c1)c1cccs1,-14%,·,4%,-15,0%,·
CCN(CCCNC(=O)c1cc2cc3ccc(OC)cc3nc2s1)c1cccc(C)c1,·,-13%[46.1 µM],25%,-68*,·,-34%[46.1 µM]
COc1ccc(C)cc1NC(=O)Nc1ccccc1OCc1cc(=O)n2ccccc2n1,·,-1%[46.1 µM],-13%,37,·,·
Cc1cnc(SCc2ccccn2)nc1C1CCCN(C(=O)c2noc3c2CCCC3)C1 (stereo not given),·,·,20µM*,·,·,·
CCN(CC)CCn1c2ccccc2c2nc3ccccc3nc21,?,·,-15%,-102*,·,·
CC(C)C[C@@H](C(=O)NC1CC1)N1C(=O)N2CCc3c([nH]c4ccccc34)[C@@]2(C)C1=O,-29%,·,-26%,14,5%,·
C[C@H]1Cc2c(-c3ccccc3)nc3c(c2CO1)CN(S(=O)(=O)c1ccc2c(c1)OCCN2C)CC3,·,?,·,·,·,-12%[14.2 µM]
CCN(CC(=O)NCc1ccc(F)cc1)C(=O)COc1ccc(C)c(C)c1,?,-10%,8%,-65*,19%,0%
CCOc1ccc(NC(=O)NCc2ccc3c(c2)CCN3C(C)=O)cc1,·,0%[46.1 µM],-23%,-3,·,·
C=C1C(C)(C)[C@@H]2CC[C@]1(C(=O)Nc1nccs1)C2,·,·,·,·,·,-9%
COC(=O)c1c(C)oc2ccc(N(C(=O)c3ccncc3)S(=O)(=O)c3cc(C)c(C)cc3C)cc12,·,?,0%,-60*,·,?
COc1ccccc1-c1noc(CSc2nnc(Cc3ccccc3)n2-c2ccc(C)c(C)c2)n1,·,-21%[46.1 µM],0%,7,·,4%[46.1 µM]
CC(C)C1Cc2c(sc3[nH]c(=S)n(Cc4ccccc4)c(=O)c23)CO1 (stereo not given),19%,0.79µM*,?,?,23%,?
Clc1ccccc1CN1CCN(c2ccccc2)CC1,-9%,8%,0%,8,13%,-22%
